Measurements reported in PubChem BioAssay (Tox21).
Where “and” joins values, the source holds several entries; their conditions need not be identical. Equal values may be shown once. Results filed as inconclusive are left out. Calls of active or inactive are those of the source. Unless noted, the call rests on the fitted dose curve; in most records, active means well fitted curve in the direction sought with a large enough effect in the repeat runs; inconclusive means weak or mixed curves; inactive means no such curve, though single readings can be large; an effect the other way counts as inactive or inconclusive.

How the values were obtained:
[1] = qHTS assay to identify small molecule agonists of the peroxisome proliferator-activated receptor delta (PPARd) signaling pathway - cell viability counter screen (AID 743211); further: nearly all actives have a fitted effect of over 55% in size; further: potency means the concentration at half of the fitted maximal effect
Outline: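 Viability was measured as CellTiter-Glo luminescence (30 min, room temperature) in the same wells as the beta-lactamase readout. GeneBLAzer PPARd UAS-bla HEK293H cells received compound after 5 h plating and were incubated 17 h at 37 C.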

[2] = target: Peroxisome proliferator-activated receptor delta (Homo sapiens) (UniProt Q03181); assay: qHTS assay to identify small molecule agonists of the peroxisome proliferator-activated receptor delta (PPARd) signaling pathway (AID 743212; calls by dose curve; further: on the % scale 0 is the no-effect control and ±100 the full control effect)
Outline: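 A PPARd-bla HEK293H line with beta-lactamase under an Upstream Activator Sequence is treated with compounds at 37 C. Substrate loading for 2 h at room temperature precedes the fluorescence measurement.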

[3] = qHTS assay to identify small molecule antagonists of the peroxisome proliferator-activated receptor delta (PPARd) signaling pathway - cell viability counter screen (AID 743213); further: nearly all actives have a fitted effect of over 50% in size; further: potency means the concentration at half of the fitted maximal effect
Outline: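 CellTiter-Glo was added to PPARd-bla HEK293H wells following 17 h compound treatment in the presence of 300 nM L165041. Luminescence was recorded after 30 min at room temperature.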

[4] = target: Peroxisome proliferator-activated receptor delta (Homo sapiens) (UniProt Q03181); assay: qHTS assay to identify small molecule antagonists of the peroxisome proliferator-activated receptor delta (PPARd) signaling pathway (AID 743215; active means well fitted inhibition curve with a large enough effect in the signal ratio in the repeat runs, not every such curve was filed as active; the % refers to the signal ratio;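 further: cells stimulated with agonist L165041 at 300 nM final during compound exposure; series mostly up to about 62 µM; on the % scale 0 is the no-effect control and ±100 the full control effect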)
Outline: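 Read-out is beta-lactamase FRET fluorescence, measured 2 h after substrate addition at room temperature. Beforehand, UAS-bla HEK293H cells carrying the PPARd reporter were exposed to compounds with L165041 at 300 nM final for 17 h at 37 C.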

[5] = qHTS assay to identify small molecule agonists of the farnesoid-X-receptor (FXR) signaling pathway - cell viability counter screen (AID 743218); further: nearly all actives have a fitted effect of over 45% in size; further: potency means the concentration at half of the fitted maximal effect
Outline: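 HEK 293T FXR-bla cells; 5 h pre-incubation, 16 h compound exposure at 37 C; LiveBLAzer substrate 2 h RT, then CellTiter-Glo 30 min RT, luminescence.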

[6] = qHTS assay to identify small molecule antagonists of the farnesoid-X-receptor (FXR) signaling pathway - cell viability counter screen (AID 743221; active means well fitted cell-killing curve with a large enough effect in the repeat runs, not every such curve was filed as active; further: nearly all actives have a fitted effect of over 50% in size; further: potency means the concentration at half of the fitted maximal effect)
Outline: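 Cytotoxicity counter screen run in the FXR-bla reporter wells: HEK 293T cells exposed to compound with 50 uM (final) chenodeoxycholic acid for 16 h, 37 C, then viability measured by CellTiter-Glo luminescence after 30 min, room temperature.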

[7] = qHTS assay to identify small molecule antagonists of the vitamin D receptor (VDR) signaling pathway - cell viability counter screen (AID 743225); further: nearly all actives have a fitted effect of over 50% in size; further: potency means the concentration at half of the fitted maximal effect
Outline: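 Cytotoxicity counter screen read by CellTiter-Glo luminescence (30 min, room temperature) in the same wells as the VDR-bla antagonist readout. HEK 293T VDR-UAS-bla cells had 16 h at 37C with compound and 3 nM (final) 1-alpha,25-dihydroxyvitamin D3, then 2 h with FRET substrate.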

[8] = qHTS assay to identify small molecule agonists of the NFkB signaling pathway - cell viability counter screen (AID 1159515; calls by dose curve; further: series mostly up to about 61 µM; on the % scale 0 is the no-effect control and ±100 the full control effect; nearly all actives have a fitted effect of over 55% in size)
Outline: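 Luminescence from CellTiter-Glo (30 min, room temperature) gives viability, measured in the same wells as the beta-lactamase reporter read. Cells were NFkB-bla ME-180, 2,000 per well, treated 5 hr with compounds.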

[9] = qHTS assay to identify small molecule agonists of the endoplasmic reticulum stress response signaling pathway (AID 1159516; active means well fitted activation curve with a large enough effect in the signal ratio in the repeat runs, not every such curve was filed as active; the % refers to the signal ratio; further: on the % scale 0 is the no-effect control and ±100 the full control effect)
Outline: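 Read-out is beta-lactamase cleavage of a FRET substrate (405 nm excitation; 460 and 530 nm emissions) in ESRE-bla HeLa cells after a 5 hr compound exposure at 37 C. Substrate incubation ran 2 hr at room temperature.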

[10] = qHTS assay to identify small molecule agonists of the endoplasmic reticulum stress response signaling pathway - cell viability counter screen (AID 1159517; calls by dose curve; further: nearly all actives have a fitted effect of over 50% in size; further: potency means the concentration at half of the fitted maximal effect)
Outline: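 CellTiter-Glo was added to wells already read for beta-lactamase FRET, and luminescence was recorded 30 min later. Cells: ESRE-bla HeLa, 1,500 per well, compound exposure 5 hr at 37 C.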

[11] = qHTS assay to identify small molecule antagonists of the retinoid-related orphan receptor gamma (ROR-gamma) signaling pathway - cell viability counter screen (AID 1159520); further: nearly all actives have a fitted effect of over 50% in size; further: potency means the concentration at half of the fitted maximal effect
Outline: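 Tet-on ROR gamma CHO cells (1,000/well) were plated 4 hr, given compounds in DMSO for 2 hr at 37 C, then induced with 1 uM final doxycycline for 16 hr. Viability was read as ATP by CellTiter-Glo luminescence after 30 min.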

[12] = qHTS assay to identify small molecule agonists of the AP-1 signaling pathway - cell viability counter screen (AID 1159525; calls by dose curve; further: nearly all actives have a fitted effect of over 55% in size; further: potency means the concentration at half of the fitted maximal effect)
Outline: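 ME-180 AP-1-bla, 2500 cells/well, Opti-MEM + 0.5% dialyzed FBS; overnight 37 °C; cpd 15-pt titration, 5 h 37 °C; CellTiter-Glo 30 min RT; luminescence read; normalised to TOAB and DMSO controls.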

[13] = qHTS assay to identify small molecule agonists of the AP-1 signaling pathway (AID 1159526; calls by dose curve; further: on the % scale 0 is the no-effect control and ±100 the full control effect)
[14] = target: Bile acid receptor (Homo sapiens) (UniProt Q96RI1); assay: qHTS assay to identify small molecule antagonists of the farnesoid-X-receptor (FXR) signaling pathway (AID 743217; active means well fitted inhibition curve with a large enough effect in the signal ratio in the repeat runs, not every such curve was filed as active; the % refers to the signal ratio; further: potency means the concentration at half of the fitted maximal effect)
Outline: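 HEK 293T FXR-UAS-bla, 5000 cells/well; compound + CDCA 50 uM final; 16 h, 37 °C; B/G FRET substrate 2 h RT; fluorescence.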

[15] = target: Bile acid receptor (Homo sapiens) (UniProt Q96RI1); assay: qHTS assay to identify small molecule agonists of the farnesoid-X-receptor (FXR) signaling pathway (AID 743220; active means well fitted activation curve with a large enough effect in the signal ratio in the repeat runs, not every such curve was filed as active; the % refers to the signal ratio; further: on the % scale 0 is the no-effect control and ±100 the full control effect)
Outline: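 Beta-lactamase reporter under UAS control in GeneBLAzer FXR HEK 293T cells (5000/well) measured with LiveBLAzer FRET substrate after 2 h at room temperature. Compound exposure lasted 16 h at 37C.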

[16] = target: Vitamin D3 receptor (Homo sapiens) (UniProt P11473); assay: qHTS assay to identify small molecule agonists of the vitamin D receptor (VDR) signaling pathway (AID 743222; calls by dose curve; further: on the % scale 0 is the no-effect control and ±100 the full control effect)
Outline: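 VDR-bla cells, 2,000/well; 4 h preincubation 37C; cpd (DMSO) 16 h; LiveBLAzer B/G substrate 2 h RT; fluorescence intensity read.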

[17] = target: Vitamin D3 receptor (Homo sapiens) (UniProt P11473); assay: qHTS assay to identify small molecule antagonists of the vitamin D receptor (VDR) signaling pathway (AID 743223; active means well fitted inhibition curve with a large enough effect in the signal ratio in the repeat runs, not every such curve was filed as active; the % refers to the signal ratio; further: potency means the concentration at half of the fitted maximal effect)
Outline: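 Antagonist mode: compound added to VDR-bla cells alongside agonist 1alpha,25-dihydroxyvitamin D3 (3 nM final), incubation 16 h at 37C. Read-out is LiveBLAzer FRET fluorescence, 2 h at room temperature.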

[18] = qHTS assay to identify small molecule agonists of the vitamin D receptor (VDR) signaling pathway - cell viability counter screen (AID 743224); further: nearly all actives have a fitted effect of over 50% in size; further: potency means the concentration at half of the fitted maximal effect
Outline: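 Luminescence from CellTiter-Glo, read after 30 min at room temperature, reports viability of VDR-bla cells treated with compounds for 16 h at 37C in the wells used for the beta-lactamase FRET read.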

[19] = target: Nuclear receptor ROR-gamma (Homo sapiens) (UniProt P51449); assay: qHTS assay to identify small molecule antagonists of the retinoid-related orphan receptor gamma (ROR-gamma) signaling pathway (AID 1159521; further: nearly all actives have a fitted effect of over 50% in size; further: potency means the concentration at half of the fitted maximal effect)
Outline: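 Antagonist read-out: drop in luminescence (ONE-Glo) from an RORE-LUC reporter in CHO cells with doxycycline-inducible ROR-gamma; 2 hr compound pretreatment, 1 uM doxycycline, 16 hr incubation at 37 C.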

[20] = target: Retinoic acid receptor RXR-alpha (Homo sapiens) (UniProt P19793); assay: qHTS assay to identify small molecule agonists of the RXR signaling pathway (AID 1159527; calls by dose curve; further: on the % scale 0 is the no-effect control and ±100 the full control effect; nearly all actives have a fitted effect of over 35% in size)
Outline: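 Agonist-mode beta-lactamase reporter assay: HEK 293T RXR-alpha-UAS-bla cells treated 16 hr at 37 C with compounds, 9-cis retinoic acid as positive control. LiveBLAzer FRET substrate, 405 nm excitation, 460/530 nm emission.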

Vitamin D3 receptor (Homo sapiens), sequence (P11473 whole entry, looked up): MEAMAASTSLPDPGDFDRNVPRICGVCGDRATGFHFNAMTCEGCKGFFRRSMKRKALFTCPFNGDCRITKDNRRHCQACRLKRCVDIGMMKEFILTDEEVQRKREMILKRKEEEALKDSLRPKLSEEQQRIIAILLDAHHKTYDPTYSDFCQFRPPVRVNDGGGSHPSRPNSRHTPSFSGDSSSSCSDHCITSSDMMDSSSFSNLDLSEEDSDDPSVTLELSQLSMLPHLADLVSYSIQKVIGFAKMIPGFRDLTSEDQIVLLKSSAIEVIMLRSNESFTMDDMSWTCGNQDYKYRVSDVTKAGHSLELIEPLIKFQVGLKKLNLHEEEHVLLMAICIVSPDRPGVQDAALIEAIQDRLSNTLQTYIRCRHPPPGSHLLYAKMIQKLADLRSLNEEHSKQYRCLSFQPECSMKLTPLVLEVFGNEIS
Peroxisome proliferator-activated receptor delta (Homo sapiens), sequence (Q03181 whole entry, looked up): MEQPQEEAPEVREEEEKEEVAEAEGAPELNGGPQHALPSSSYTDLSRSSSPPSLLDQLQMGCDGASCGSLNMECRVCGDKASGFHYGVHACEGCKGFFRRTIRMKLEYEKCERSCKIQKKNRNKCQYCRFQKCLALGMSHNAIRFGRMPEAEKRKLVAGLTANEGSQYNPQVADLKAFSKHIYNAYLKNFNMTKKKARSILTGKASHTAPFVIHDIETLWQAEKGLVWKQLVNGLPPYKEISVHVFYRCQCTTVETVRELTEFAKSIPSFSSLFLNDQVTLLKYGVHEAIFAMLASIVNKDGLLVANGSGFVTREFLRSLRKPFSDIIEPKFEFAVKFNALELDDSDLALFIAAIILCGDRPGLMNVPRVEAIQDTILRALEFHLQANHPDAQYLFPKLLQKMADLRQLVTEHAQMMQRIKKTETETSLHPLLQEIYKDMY
Bile acid receptor (Homo sapiens), sequence (Q96RI1 whole entry, looked up): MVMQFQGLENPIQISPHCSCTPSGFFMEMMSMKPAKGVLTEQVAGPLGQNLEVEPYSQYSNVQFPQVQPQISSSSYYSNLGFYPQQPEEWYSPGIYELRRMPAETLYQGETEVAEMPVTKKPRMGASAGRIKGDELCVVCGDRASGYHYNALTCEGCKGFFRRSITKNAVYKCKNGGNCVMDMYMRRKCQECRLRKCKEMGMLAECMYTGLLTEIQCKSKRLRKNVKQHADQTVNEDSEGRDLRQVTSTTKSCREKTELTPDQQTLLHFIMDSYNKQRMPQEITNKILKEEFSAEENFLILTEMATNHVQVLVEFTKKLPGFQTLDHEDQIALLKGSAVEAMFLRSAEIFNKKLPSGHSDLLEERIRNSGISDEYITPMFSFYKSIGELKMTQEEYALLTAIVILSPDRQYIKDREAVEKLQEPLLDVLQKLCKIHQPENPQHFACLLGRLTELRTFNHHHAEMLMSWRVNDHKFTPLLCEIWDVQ
Retinoic acid receptor RXR-alpha (Homo sapiens), sequence (P19793 whole entry, looked up): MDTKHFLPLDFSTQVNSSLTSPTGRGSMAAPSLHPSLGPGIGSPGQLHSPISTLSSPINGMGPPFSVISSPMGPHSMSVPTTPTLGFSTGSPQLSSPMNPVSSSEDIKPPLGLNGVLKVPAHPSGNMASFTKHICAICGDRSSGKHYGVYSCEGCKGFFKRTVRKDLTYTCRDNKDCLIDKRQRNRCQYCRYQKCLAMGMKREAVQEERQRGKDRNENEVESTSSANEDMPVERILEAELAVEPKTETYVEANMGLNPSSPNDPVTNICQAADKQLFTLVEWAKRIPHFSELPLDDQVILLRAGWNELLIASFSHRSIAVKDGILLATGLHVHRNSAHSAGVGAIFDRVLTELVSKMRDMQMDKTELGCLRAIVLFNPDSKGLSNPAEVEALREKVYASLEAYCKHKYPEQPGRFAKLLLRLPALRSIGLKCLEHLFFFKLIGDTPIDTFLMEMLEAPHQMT

CCOP(=S)(OCC)SCSc1cc(Cl)ccc1Cl
inactive: Potency [1] | outcome [2] | Potency [3] | Potency [4] | Potency [5] | Potency [6] | Potency [7] | Potency [8] | Potency [9] | Potency [10] | Potency [11] | Potency [12] | Potency [13]

CC(C)c1ccc(OP(=O)(Oc2ccc(C(C)C)cc2)Oc2ccc(C(C)C)cc2)cc1
active: Potency [1] 27.7 µM and 43.7 µM and 27.5 µM | Potency [3] 4.89 µM | Potency [14] 22 µM | Potency [10] 9.77 µM
inactive: outcome [15] | outcome [16] | Potency [17] | Potency [9] | Potency [11] | Potency [12] | Potency [13]

COc1cc(C[C@@H](C)N)c(OC)cc1Br
active: Potency [1] 62.8 µM | Potency [5] 31.5 µM
inactive: Potency [18] | Potency [7] | Potency [9] | Potency [10] | Potency [11] | Potency [19] | Potency [12] | Potency [13] | Potency [20]

CCC1(C2=NCCN2)Cc2ccccc2O1 (stereo not given)
inactive: Potency [1] | Potency [3] | Potency [5] | Potency [6] | Potency [17] | Potency [18] | Potency [7] | Potency [9] | Potency [10] | Potency [11] | Potency [19] | Potency [12] | Potency [13] | Potency [20]

C=CCc1ccccc1O
inactive: Potency [1] | Potency [3] | Potency [4] | Potency [14] | Potency [5] | Potency [6] | outcome [16] | Potency [17] | Potency [18] | Potency [9] | Potency [10] | Potency [11] | Potency [12] | Potency [13] | Potency [20]

O=[N+]([O-])c1cc(Cl)c(Cl)cc1Cl
inactive: Potency [1] | outcome [2] | Potency [4] | Potency [5] | Potency [6] | outcome [16] | Potency [17] | Potency [7] | Potency [9] | Potency [10] | Potency [11] | Potency [12] | Potency [13] | Potency [20]

C[CH2][Hg][S]c1ccccc1C(=O)O
active: Potency [1] 871 nM and 2.11 µM | Potency [3] 2.19 µM and 1.68 µM | Potency [5] 1.55 µM and 2.66 µM | Potency [6] 6.92 µM and 4.22 µM | Potency [17] 3.38 µM | Potency [18] 1.23 µM and 2.11 µM | Potency [7] 3.47 µM and 4.25 µM | Potency [10] 6.74 µM | Potency [11] 1.09 µM and 1.68 µM | Potency [19] 611 nM and 1.33 µM | Potency [12] 4.36 µM and 3.79 µM

CC(C)(C#N)C(C)(C)C#N
inactive: Potency [1] | outcome [2] | Potency [4] | Potency [14] | Potency [5] | Potency [6] | Potency [7] | Potency [9] | Potency [10] | Potency [11] | Potency [19] | Potency [12] | Potency [13]

Nc1c(Br)cc(Br)c2c1C(=O)c1ccccc1C2=O
inactive: Potency [1] | outcome [2] | Potency [3] | Potency [4] | Potency [6] | Potency [17] | Potency [18] | Potency [9] | Potency [10] | activity, negative = cytotoxicity [11] -2.6% [at 19 µM] | activity change, negative = inhibition [19] 13.2% [at 19 µM] | viability change, negative = cytotoxic [12] 1.64% [at 15.8 µM] | activation [13] 0.821% [at 15.8 µM]
